Compound activity: PubChem, Johns Hopkins Ion Channel Center
An excerpt weighted towards active compounds, which were near 1.6% of everything screened.
KCNQ2 block – blocks the rat KCNQ2 potassium channel | O88943 | CHO-K1 KCNQ2, FluxOR thallium flux, 20 min; stronger effect = lower value | B-score at 10 µM | 1.1% of 310,000 active;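 active = fluorescence ratio B-score at most minus 3 library SDs, with starting brightness B-score within 2 library SDs, cut at about -5.5 in these data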
KCNQ2 enhance – potentiators of rat KCNQ2 potassium channel; O88943; CHO-K1 KCNQ2, FluxOR thallium flux fluorescence; stronger effect = higher value; B-score at 10 µM; 0.54% of 310,000 active; AID 2239;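 active = fluorescence ratio B-score at least 3 SD of library B-scores, with initial fluorescence B-score within 3 of them, cut at about 5.3 in these data; same plate scores as AID 2156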;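 also: B-score of peak minus minimum over baseline fluorescence ratio after K+ and Tl+ stimulus; positive B-score means potentiation of KCNQ2 with more thallium influx and brighter signal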
KCNQ2 inh conf – confirmation of rat KCNQ2 potassium channel inhibitors | shares compounds with KCNQ2 block | KCNQ2-expressing cells, thallium flux, inhibition; stronger effect = lower value | activity change, negative = inhibition, % at 10 µM | 57% of 1,000 active | AID 493025;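 also: 0% = vehicle wells and values are ratio percent relative to vehicle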
KCNQ1 spec – human KCNQ1 activity in KCNQ2 inhibitor specificity screen; shares compounds with KCNQ2 block; KCNQ1-expressing cells, FluxOR thallium flux fluorescence; stronger effect = lower value; activity change, negative = inhibition, % at 10 µM; 15% of 1,000 active; AID 493026;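 active = activity change at least 3 SD of negative controls below their mean in both duplicate wells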;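 also: CHO cells stably transfected with KCNQ1 and depolarized by potassium stimulus; peak minus minimum fluorescence over baseline after thallium addition; 0% = vehicle negative control and -100% = blank without thallium stimulus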
Target sequence (P51787 whole entry, looked up): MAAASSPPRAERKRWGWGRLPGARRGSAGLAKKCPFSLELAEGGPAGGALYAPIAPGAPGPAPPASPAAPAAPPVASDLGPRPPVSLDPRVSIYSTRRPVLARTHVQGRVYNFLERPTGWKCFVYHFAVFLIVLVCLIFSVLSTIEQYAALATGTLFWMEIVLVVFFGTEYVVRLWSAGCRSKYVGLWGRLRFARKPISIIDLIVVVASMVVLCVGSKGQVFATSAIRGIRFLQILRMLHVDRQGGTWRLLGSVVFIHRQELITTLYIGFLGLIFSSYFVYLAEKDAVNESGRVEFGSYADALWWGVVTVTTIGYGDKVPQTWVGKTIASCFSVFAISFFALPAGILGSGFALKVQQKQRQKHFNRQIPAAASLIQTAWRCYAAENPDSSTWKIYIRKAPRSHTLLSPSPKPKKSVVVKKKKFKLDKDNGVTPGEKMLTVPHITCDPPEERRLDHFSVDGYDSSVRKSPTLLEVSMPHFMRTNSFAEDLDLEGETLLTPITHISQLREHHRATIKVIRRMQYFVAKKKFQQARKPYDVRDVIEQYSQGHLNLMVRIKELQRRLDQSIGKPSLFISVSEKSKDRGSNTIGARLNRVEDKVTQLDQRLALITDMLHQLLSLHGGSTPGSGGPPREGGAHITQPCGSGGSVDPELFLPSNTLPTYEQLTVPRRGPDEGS
CHO Tl ctr – counter-screen for KCNQ2 inhibitors: effect in parental CHO cells; shares compounds with KCNQ2 block; thallium flux counter-screen; stronger effect = lower value; activity change, % at 10 µM; 14% of 1,000 active; AID 493029;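 also: 0% = vehicle negative controls with stimulus buffer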
KCNQ2 inh confirm – confirmation of rat KCNQ2 potassium channel inhibitors; KCNQ2-expressing cells, automated patch clamp current; shares compounds with KCNQ2 block; 49% of 550 active; calls only at 10 µM
Active calls of the source: *; i = inactive; . = no result shown; + = active, no number. Unless noted, no rule for the calls is given here.

SMILES	KCNQ2 block	KCNQ2 enhance	KCNQ2 inh conf	KCNQ1 spec	CHO Tl ctr	others
COc1cccc(CNC(=O)CSc2nc(=O)n(Cc3ccncc3)c3c2CCC3)c1	i	.	.	.	.
CCOP(=O)(OCC)C(NC(=O)Nc1c(C)cc(C)cc1C)c1ccccc1 (configuration not stated)	-9.24*	-9.24	-21.0%*	i	i	KCNQ2 inh confirm=+
COc1cccc(/C=C(/C(=O)OCC(=O)NC2CCCCCCC2)c2ccccc2)c1	-8.48*	-8.48	-16.5%*	i	i	KCNQ2 inh confirm=i
Cc1ccc(C)c(C(C)NC(=O)Cc2cccs2)c1 (configuration not stated)	i	.	.	.	.
Cc1ccc(NC(=O)c2c3c(nc4ccccc24)CCC3)cc1	i	.	.	.	.
Cc1nn(-c2ccccc2)c(N)c1-c1ccccc1	i	.	.	.	.
O=C1CSC(c2ccccn2)N1c1ccc(C(F)(F)F)cc1 (configuration not stated)	i	.	.	.	.
S=C(NCCc1ccccc1)Nc1ccc(Br)cn1	i	.	.	.	.
CCN(CC(=O)NCc1ccc(F)cc1)C(=O)Cc1ccc(OC)cc1	i	0.06	.	.	.
CC(=O)c1cccc(S(=O)(=O)N2CCCC(c3nc4c(nnn4Cc4cccc(Cl)c4)c(=O)[nH]3)C2)c1 (configuration not stated)	i	.	.	.	.
CC(C)NC(C(=O)Nc1cc(Cl)cc(Cl)c1)c1ccccc1 (configuration not stated)	-8.11*	-8.11	-36.0%*	i	i	KCNQ2 inh confirm=i
COc1cccc(C(=O)Nc2ccccc2OC(F)(F)F)c1	i	.	.	.	.
COC(=O)C1C2CCC(C2)C1C(=O)OCC(=O)c1ccccc1 (configuration not stated)	i	.	.	.	.
CC(=O)c1ccc(C(=O)N2CCCC(CNC(=O)c3ccccc3Cl)C2)cc1 (configuration not stated)	i	.	.	.	.
O=C(OCC(=O)N1CCCC1)c1c(Cl)ccc(Cl)c1Cl	i	0.9	.	.	.
COCCn1c(SCc2cccc(F)c2)nc2cc(C(=O)OC)ccc2c1=O	i	.	.	.	.
COc1cccc(/C=C2\SC(=S)N(N3CCOCC3)C2=O)c1OC	-8.59*	-8.59	-34.5%*	i	i	KCNQ2 inh confirm=i
COc1ccc(CCNc2ncnc3cc(OC)c(OC)cc23)cc1OC	i	2.13	.	.	.
CC(=O)NNc1cc(C)nc(N)n1	i	1.62	.	.	.
COc1cc2c(cc1OC)C(C)N(C(=O)c1cc3c(s1)-c1ccccc1OC3)CC2 (configuration not stated)	-8.44*	-8.44	i	i	i
O=C(CSC1=NCCN1)NC(c1ccccc1)c1ccccc1	-9.72*	-9.72	i	i	i
O=C(COc1ccccc1-c1ccccc1)NCc1ccco1	-8.5*	-8.5	i	i	i
COc1cc(/C=C2\SC(=Nc3ccccc3)N(CCc3c[nH]c4ccccc34)C2=O)ccc1OC(C)C(=O)O (configuration not stated)	i	.	.	.	.
Cc1ccc(-c2cc(C(=O)Nc3cccnc3)c3ccccc3n2)s1	-7.91*	-7.91	-17.5%*	i	i
CCCN(C(=O)c1cccc(S(=O)(=O)N2CCN(C)CC2)c1)c1c(N)n(Cc2ccccc2)c(=O)[nH]c1=O	i	1.12	.	.	.
SMILES	KCNQ2 block	KCNQ2 enhance	KCNQ2 inh conf	KCNQ1 spec	CHO Tl ctr	others
O=C(CSc1nnc2c(n1)[nH]c1ccc(F)cc12)NCc1ccc(F)cc1	i	.	.	.	.
CCOc1ccc(OCCC(=O)N(CC)CC(=O)Nc2ccccc2C(F)(F)F)cc1	i	.	.	.	.
COc1ccc(C(c2c(O)ccc3ccccc23)N2CCOCC2)c(OC)c1 (configuration not stated)	-10.3*	-10.3	-32.0%*	i	i	KCNQ2 inh confirm=i
O=C(Cc1ccccc1)NNC(=O)Cc1ccccc1	i	.	.	.	.
CC(NC(=O)CNC(=O)c1ccco1)c1ccccc1 (configuration not stated)	i	.	.	.	.
O=C(Nc1ccccc1)Nc1nc(-c2ccc(F)cc2)cs1	i	.	.	.	.
Cc1nn(-c2ccccc2)c(/N=C/c2ccccc2O)c1-c1ccccc1	-10.8*	-10.8	-43.0%*	-50.5%*	-43.0%*	KCNQ2 inh confirm=i
CCN(CCNC(=O)C1CCN(Cc2nc(-c3cccc(Cl)c3)oc2C)CC1)c1ccccc1	-12.4*	-12.4	-26.5%*	i	i	KCNQ2 inh confirm=i
COc1ccc(CNc2cccc(C)n2)c(O)c1	i	.	.	.	.
CCc1nc(C)cn1S(=O)(=O)c1cc(C)c(OC)cc1C	i	1.58	.	.	.
COc1ccc(-c2nnc(Nc3nc4c(OC)cccc4s3)o2)c(OC)c1	i	0.68	.	.	.
CCCCCNc1nc(NCCCO)c(C#N)c2c1CN(C)CC2	i	1.83	.	.	.
Cc1cccc(-c2noc(CN(C)S(=O)(=O)c3cc(Cl)ccc3Cl)n2)c1	-10.6*	-10.6	i	i	i
CN(C)c1ccnc(NCc2ccccc2)c1C#N	i	0.98	.	.	.
C=CCN(CC=C)S(=O)(=O)c1ccc2nsnc2c1	i	0.04	.	.	.
Cc1ccc(C2NC(=O)CCC2[N+](=O)[O-])cc1 (configuration not stated)	i	0.42	.	.	.
CCOC(=O)N1CCN(C(=O)c2ccc3c(=O)n(CCC4=CCCCC4)c(=S)[nH]c3c2)CC1	i	0.45	.	.	.
COc1ccc(-c2cc(=O)c3cc(OC)ccc3o2)cc1	i	0.36	.	.	.
COc1ccc(S(=O)(=O)Nc2ccccc2OC)cc1NC(=O)CC1CC2CCC1C2 (configuration not stated)	i	.	.	.	.
O=C(/C=C/c1cccc(OCc2ccccc2)c1)c1cccnc1	-6.76*	-6.76	-29.0%*	i	i	KCNQ2 inh confirm=i
COc1ccc(C(=O)CCN2CCc3cc(OC)c(OC)cc3C2)cc1	-9.62*	-9.62	-32.0%*	i	i	KCNQ2 inh confirm=i
Cc1coc2cc3oc(=O)ccc3cc12	i	1.02	.	.	.
N=C1SCC(=O)N1c1ncc(Cc2ccc(F)cc2)s1	i	6.87*	.	.	.
CCCNC(=O)c1ccc(Cn2cc(-c3ccc(OC)cc3)nc2C(C)N)cc1 (configuration not stated)	i	1.22	.	.	.
CSc1nc(Cl)c(Cc2ccc(OCC(C)C)cc2)c(N2CCOCC2)n1	-6.81*	-6.81	-24.0%*	i	i	KCNQ2 inh confirm=i
Cc1noc(COc2ccccc2OCC(N)=O)n1	i	0.01	.	.	.
CCOC(=O)c1c(NC(=O)CCc2ccc(CC)o2)sc(C)c1C	-8.2*	-8.2	i	i	i
COc1ccc(-c2cc(C(=O)N3CCCC3)c3ccccc3n2)cc1OC	i	0.4	.	.	.
CCc1nc(SCC(=O)N2CCN(c3ccccc3)CC2)c2oc3ccccc3c2n1	i	.	.	.	.
Cc1cccc(-c2noc(CN(C(=O)CCc3ccccc3)C(C)C)n2)c1	-8*	-8	-36.0%*	-35.5%*	-28.5%*	KCNQ2 inh confirm=i
